# Only some compounds are listed: those with a hit (about 2.2% of all), similar ones and a draw of the others.
# CHT allo act = allosteric activators of human choline transporter CHT. CHT-expressing cells, membrane potential dye, choline EC20; active compounds read high; LV-AA mutant CHT in HEK293 cells. 310,000 compounds, 0.49% hits. B-score at 10 µM. Q9GZV3;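 active = initial fluorescence not abnormally high and integrated response B-score, plate-corrected, over 3 SD above library mean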
# Platelet DG rel = modulates dense granule release in human platelets | human platelet-rich plasma, SFLLRN dense granule ATP release, luminescence | inhibition, %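 (compounds screened at 7.5 µM in platelet-rich plasma)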 | 300,000 compounds, 0.22% hits | AID 1663;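 active = mean replicate score, as percent of positive control, at or above 50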
# AI-2 QS mod = Vibrio harveyi AI-2 quorum sensing modulation. Vibrio harveyi JMH597 AI-2 luminescence/OD600 ratio, 9 h; active compounds read low; strain lacks LuxN and CqsS sensors; 0 = neutral-control median. activity change, % at 7.5 µM. 300,000 compounds, 0.4% hits. AID 2094; in the data active = activity change below about -75%, passing the limit was not always enough;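 also: luminescence divided by OD600 gain over 9 h not by final OD600 alone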
# HIF act = HIF pathway transcriptional activation. AID 1910. U2OS HRE-luciferase reporter, luminescence; normalized: DMSO 0%, desferrioxamine 100%. activation, % at 7.5 µM (by protocol). 300,000 compounds, 0.32% hits;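 active = mean activation of at least 10% of the iron chelator positive control signal, with at least half of replicates also reaching 10%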
# VLA-4 inh = inhibition in a human VLA-4 binding assay | AID 2557 | 330,000 compounds, 0.2% hits | P13612 | VLA-4 expressing cells, ligand binding flow cytometry | inhibition, % (about 7 µM as worked out from the volumes in the protocol); in the data active = inhibition above about 50%
# CHT inh = inhibitors of human choline transporter CHT; Q9GZV3; CHT-expressing cells, membrane potential dye, choline response; active compounds read low; B-score at 10 µM; 310,000 compounds, 0.86% hits; AID 488975;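 active = B-score over 3 SD under the library average, and starting fluorescence ratio not unusually high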;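 also: choline stimulus applied at its EC90 after an EC20 pre-addition; B-score computed on integrated fluorescence ratio after choline addition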
# VLA-4 mod pick = confirmation of allosteric modulators of human VLA-4 integrin; inhibition, % at 6.7 µM; shares compounds with VLA-4 inh; 1,300 compounds, 2% hits; U937 cells, HUTS-21 LIBS mAb binding, flow cytometry; LDV ligand present at threefold Kd; in the data active = inhibition above about 40%;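 also: 0% = ligand without compound and 100% = no ligand background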
# The depositor's hits bear a star; i = inactive; . = no result given.
SMILES,CHT allo act,Platelet DG rel,AI-2 QS mod,HIF act,VLA-4 inh,CHT inh,VLA-4 mod pick
CCN1CCN(C(=O)c2cc(-c3ccco3)nc3ccccc23)CC1,.,.,.,.,9,.,.
O=c1c2ccccc2nc2n1CCc1c-2[nH]c2ccccc12,i,.,.,.,51*,i,4
CN1CCN(c2ccccc2NC(=O)c2ccc(-c3ccc(Cl)c(Cl)c3)o2)CC1,i,2,23,1,-5,i,.
O=C(CSc1nnc(-c2ccccc2)o1)N1CCCCC1,i,10,7,3,5,i,.
COc1cccc(CN2CCNC(=O)C2CC(=O)NCCc2nc(C)c(C)s2)c1OC (centres undefined),i,-1,9,0,12,i,.
CC(C)(C)OC(=O)C[C@@H]1C/C=C\C[C@H](CC(=O)N[C@H](CO)Cc2ccccc2)C(=O)N2CCC[C@H]2COC1=O,.,.,.,.,-4,.,.
Cc1nccn1CCC(=O)Nc1ccc(Cl)cc1,i,-3,17,-1,-8,i,.
COc1ccc(C)cc1NC(=O)Nc1ccccc1,i,3,8,0,50*,i,-4
Cc1cc(N2CCN(c3ccccc3)CC2)nc2ccccc12,i,1,22,1,9,i,.
CCC(=O)c1cn(CC(=O)Nc2ccc(C)cc2)c2ccccc12,i,6,6,2,5,i,2
COc1ccc(OCc2nc(N)nc(Nc3ccccc3OC)n2)cc1,i,0,10,0,-1,i,.
CCCCN(CCCC)CCn1cnc2c([nH]c3ccc(OC)cc32)c1=O,i,5,16,0,-4,i,-12
Cc1ccc(NC(=O)Nc2ccccc2C(N)=O)cc1,i,22,13,1,-1,i,8
CC1CCCN(c2ccc3nc4ccccc4c(=O)n3n2)C1 (centres undefined),i,1,19,-3,8,i,.
CC(=O)NN1C(=O)/C(=C2/Sc3ccccc3N2C)SC1=S,i,-8,11,1,42,i,13
O=C(Cc1ccc(Cl)cc1Cl)Nc1cccc(S(=O)(=O)Nc2ccccc2F)c1,i,0,2,0,33,i,.
COc1cccc(CNS(=O)(=O)c2ccc3c(c2)N(C(C)=O)CCO3)c1,i,8,.,0,3,i,.
CCOC(=O)C1(Cc2cccc(OC)c2)CCN(Cc2cccc(OC)c2O)CC1,i,6,45,0,-9,i,.
CSc1ncc(C(=O)Nc2ccc(Br)cn2)c(C)n1,i,0,2,1,-5,i,.
CCC(=NNC(=O)c1cccc(S(=O)(=O)N2CCOCC2)c1)c1ccccc1,.,.,.,.,50*,.,6
CCOc1ccc(C(=O)NCCC2=CCCCC2)cc1OCC,i,2,19,1,52*,i,-1
Cc1cccnc1NC(=O)c1ccc2c(c1)OCCO2,i,3,13,2,6,i,.
CCc1cc(C(=O)Nc2ncccc2O)sc1C,i,-3,26,0,10,i,.
CCNC(=O)OCC(CC)NC(=O)OCC(C)C (centres undefined),i,-1,12,0,14,i,.
CC1Oc2ccccc2N(Cc2ccc(F)cc2)C1=O (centres undefined),i,6,-8,0,1,i,.
SMILES,CHT allo act,Platelet DG rel,AI-2 QS mod,HIF act,VLA-4 inh,CHT inh,VLA-4 mod pick
Cc1ccc(NC(=O)C=NOCC(=O)Nc2cc(C)cc(C)c2)cc1,.,.,.,.,8,.,.
C=CC[n+]1c(C)csc1Nc1ccc(C)cc1,i,-3,10,1,52*,i,0
N#Cc1ccc(CNC(=O)N2CCOCC2)cc1,.,.,18,.,45,.,0
CC(=O)N1c2ccc(S(=O)(=O)N3CCCCC3)cc2CC1C(=O)NCc1ccc(N(C)C)cc1 (centres undefined),i,-3,15,.,4,i,.
CN1C(=O)Cc2cc(S(=O)(=O)N3CCN(c4cccc(C(F)(F)F)c4)CC3)ccc21,i,-15,-2,0,20,i,.
COC(=O)c1ccc(N2CCOCC2)c(NC(=O)c2cccs2)c1,i,2,15,0,1,i,.
COc1ccc(/C=C(\NC(=O)c2ccccc2)C(=O)N2CCCCC2)cc1OC,i,4,2,1,2,i,.
O=C(COc1ccc(-n2cnnn2)cc1)Nc1ccc(F)c(F)c1,.,.,.,.,13,.,.
O=C(OCc1c(F)cccc1Cl)c1cccnc1Cl,i,-2,13,0,51*,i,4
CCN(CC)CCNC(=O)C(=O)NCC1OCCN1S(=O)(=O)c1cccs1 (centres undefined),i,3,8,0,10,i,.
Cc1ccc(S(=O)(=O)N2[C@@H](c3ccc4c(c3)OCO4)C(C(=O)O)=C[C@H]2C(C)(C)C)cc1,.,.,.,.,-16,.,.
O=C(NNC(=O)c1ccncc1)Nc1ccccc1,i,0,.,-2,-1,i,.
O=C(Nc1nc2c(Cl)cccc2s1)C1CC1,i,-16,20,2,8,i,.
Cc1ccc(/C=C2/NC(=O)N(Cc3ccccc3)C2=O)s1,i,0,17,0,-105,i,.
COc1ccc(C(=O)c2c3ccc(C(F)(F)F)cc3[n+]([O-])n2CCCC(N)=O)cc1,i,-3,13,-4,-8,i,.
O=C(c1ccc2nc(N3CCCCC3)sc2c1)N1CCN(c2ccccn2)CC1,i,-3,20,4,49,i,8
Cc1c(NC(=O)c2cc3ccccc3c(=O)s2)c(=O)n(-c2ccccc2)n1C,i,14,12,0,53*,i,6
COc1cc2c(cc1OC)C(c1ccc(Br)cc1)CC(=O)N2 (centres undefined),i,0,9,0,14,i,10
COc1ccc(-n2c(Cc3cc(=O)[nH]c(=O)[nH]3)nnc2SCC(=O)N2CCC(C)CC2)cc1,i,.,.,.,10,i,0
Cc1c(NC(=O)c2c(F)c(F)c(F)c(F)c2F)c(=O)n(-c2ccccc2)n1C,i,-6,24,0,4,i,0

# Source: PubChem
